About 79,000 compounds went through this panel and 15% of them were active in at least one assay; those are over-represented in the sample as a whole. No stated cut-off is given here; in the data, active means growth inhibition above about 70%; inactive means the rest. Where a SMILES comes first, the peptide text is derived from it.
How the values were obtained:
[1] = NCI Yeast Anticancer Drug Screen. Data for the rad50 strain (AID 155);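 further: 0% = growth of vehicle-only cultures of the same strain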; conditions: S. cerevisiae rad50 strain growth inhibition; at 50.0 µM; stronger effect = higher value
Summary of the method: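 Growth of the mutant yeast was measured after compound exposure and referenced to vehicle-treated cultures.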

[2] = NCI Yeast Anticancer Drug Screen. Data for the mec2-1 strain (AID 157); conditions: S. cerevisiae mec2-1 strain, at 50.0 µM, stronger effect = higher value
Summary of the method: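 Strain: mec2-1 (DNA repair/cell cycle alteration). Compound exposure, then growth measured; inhibition expressed relative to vehicle.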

[3] = NCI Yeast Anticancer Drug Screen. Data for the sgs1 mgt1 strain (AID 161);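 further: 0% = growth of cultures given vehicle only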; conditions: S. cerevisiae sgs1 mgt1 strain, at 50.0 µM, stronger effect = higher value
Summary of the method: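 Inhibition of yeast growth, normalised to vehicle-treated controls, is reported for a strain bearing genetic alterations in DNA damage repair.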

[4] = NCI Yeast Anticancer Drug Screen. Data for the cln2 rad14 strain (AID 165);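 further: 0% = growth equal to vehicle treated cultures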; conditions: S. cerevisiae cln2 rad14 strain, at 50.0 µM, stronger effect = higher value
Summary of the method: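 Compounds are applied to the cln2 rad14 yeast strain, and growth is then compared with that of vehicle-treated cultures to give inhibition.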

[5] = NCI Yeast Anticancer Drug Screen. Data for the bub3 strain (AID 167); conditions: S. cerevisiae bub3 mutant strain, at 50.0 µM, stronger effect = higher value
Summary of the method: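 Whole-cell yeast assay. The mutant strain was incubated with compounds, and growth inhibition was determined by comparison with vehicle-treated cells.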

[6] = NCI Yeast Anticancer Drug Screen. Data for the mlh1 rad18 strain (AID 175); conditions: S. cerevisiae mlh1 rad18 strain growth inhibition; at 50.0 µM; stronger effect = higher value
Summary of the method: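 Read-out is yeast growth inhibition, calculated against vehicle-only controls. The compound was applied to a strain engineered with DNA damage repair alterations.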

Measured: growth inhibition

CCCC(C)C(=O)OCCCc1ccccc1 (configuration not stated)
inactive: [1] 7.55% | [2] -5.2% | [3] 2.9% | [4] -20.1% | [5] 18.8% | [6] 3.8%

NNc1nnnc2ccccc12
inactive: [1] 14.2% | [2] 1.1% | [3] -0.8% | [4] -38.2% | [5] -31.1% | [6] 22.2%

CCOC(=O)C1CCC(=O)N1Cc1c[nH]c2ccccc12 (configuration not stated)
inactive: [1] 3.2% | [2] -12.7% | [3] -5.1% | [4] 1% | [5] 21.4% | [6] -14.7%

CCOC(=O)CNC(=O)C(Cc1ccccc1)NC(=O)C(N)CC(=O)O (stereo not drawn) (H-Asp-Phe-Gly-OEt; configuration not given here)
inactive: [1] -18.6% | [2] -42.4% | [3] -12.1% | [4] -19.9% | [5] -13.4% | [6] -25%

CC(=O)OC(NC(=O)c1cc(C)cc(C)c1)c1ccncc1 (configuration not stated)
inactive: [1] -2.05% | [2] -3.05% | [3] -0.75% | [4] -8.1% | [5] 4.6% | [6] 1.25%

c1ccc(-c2nnc3nn4c(-c5ccccc5)cnnc4c3c2-c2ccccc2)cc1
inactive: [1] -0.05% | [2] -10.3% | [3] -14.8% | [4] 1.4% | [5] -6.05% | [6] 1.5%

COC(C)(C)C(Br)C(=O)OCC(=O)c1ccc(Br)cc1 (configuration not stated)
inactive: [1] 25.9% | [2] -0.3% | [3] 11% | [4] 20.6% | [5] 0.8% | [6] 13.3%

COCn1c(C)c(C)c2c(=O)oc(=O)[nH]c21
inactive: [1] -23.2% | [2] 17.7% | [3] -30.6% | [4] -11.3% | [5] 16.6% | [6] -25.5%

COc1ccc(N=NN(C(C)=O)c2ccccc2)cc1
inactive: [1] 2.85% | [2] 10.2% | [3] 35.5% | [4] -5.75% | [5] -1% | [6] 19.1%

CCCCC(C(=O)OCC)[N+](=O)[O-] (configuration not stated)
inactive: [1] -24.2% | [2] -25.2% | [3] 2.5% | [4] 5.5% | [5] 2.35% | [6] 16.4%

CCCC(/C=N/Nc1ccc([N+](=O)[O-])cc1[N+](=O)[O-])=C\c1ccccc1
inactive: [1] -12.1% | [2] -29.2% | [3] 10.6% | [4] -22.9% | [5] 27.1% | [6] -50%

N=C(N)SCC(O)C(O)CSC(=N)N (configuration not stated)
inactive: [1] 0.3% | [2] 4.4% | [3] -0.95% | [4] -30.1% | [5] -6.45% | [6] -1.5%

CC(=O)CC(=O)NCc1cccc(C)n1
inactive: [1] 38.1% | [2] 24.6% | [3] 28.6% | [4] -8.15% | [5] 20.9% | [6] 24.1%

COP(=O)(OC)C(Cc1cn(C(C)=O)c2ccccc12)C(=O)O (configuration not stated)
inactive: [1] -53.3% | [2] -69.5% | [3] -56.8% | [4] -25.1% | [5] -27.4% | [6] -37.5%

O=C(O)c1ccc2ccccc2c1C(=O)c1ccc(F)cc1
inactive: [1] 10.1% | [2] -1.6% | [3] 17.9% | [4] 18.3% | [5] 20.3% | [6] 3.1%

COC1(C2COc3cc(OCc4ccccc4)ccc3C2=O)C=C2OCOC2=CC1=O (configuration not stated)
inactive: [1] -16.6% | [2] -18% | [3] -6.6% | [4] -33% | [5] 9.45% | [6] -4.75%

NC1=NS(=O)(=O)Nc2nc(-c3ccccc3)c(-c3ccccc3)nc21
inactive: [1] -24.6% | [2] -10.2% | [3] 12.5% | [4] -0.85% | [5] 2.6% | [6] 7.3%

CCNOCc1ccccc1
inactive: [1] -4.35% | [2] -11.7% | [3] -11% | [4] -18.1% | [5] -0.45% | [6] -9.95%

Cc1ccc(S(=O)(=O)/C(C#N)=C/NC(=S)Nc2ccc(S(N)(=O)=O)cc2)cc1
inactive: [1] 12.5% | [2] -21.2% | [3] -4.1% | [4] -6.85% | [5] -10.7% | [6] -10.9%

COC(=O)c1cc2c(cc1N=Cc1ccccc1Cl)OCO2
inactive: [1] 0.45% | [2] 4.3% | [3] 12.1% | [4] -1.65% | [5] -0.85% | [6] 6.35%

COc1cc(C(c2ccc3c(c2)OCO3)N2C(=O)CCC2C(=O)O)cc(OC)c1OC (configuration not stated)
inactive: [1] -14.1% | [2] -15.6% | [3] -18.8% | [4] -11.7% | [5] -7.8% | [6] -10.2%

CSc1nc2nc(C)[nH]c2c(=O)[nH]1
inactive: [1] 9.8% | [2] 5.45% | [3] -4.45% | [4] 41% | [5] 9.8% | [6] 7.6%

COC(=O)[C@@]12CN(C)[C@@H](C(C)(C)C)N1C(=O)OC2c1ccccc1 (some centres not stated)
inactive: [1] 24.4% | [2] -25.4% | [3] -23.1% | [4] -1.8% | [5] 36.6% | [6] -8.35%

Cc1nc2ccccc2nc1CC(=N)c1ccccc1
inactive: [1] 24.2% | [2] 15.8% | [3] -5.85% | [4] 5.1% | [5] 35.7% | [6] 17.8%

O=C(O)c1ccccc1Nc1nc2ccccc2o1
inactive: [1] -1.85% | [2] 2.15% | [3] -7.05% | [4] -26.6% | [5] 15.2% | [6] 0.25%

C[N+](C)(C)C(C1=CCCC1=O)c1ccccc1 (configuration not stated)
inactive: [1] 50% | [2] 43.3% | [3] 3.7% | [4] 26.9% | [5] 30.3% | [6] 43.6%

COC(=O)C(=O)c1c(-c2ccc(O)c(OC)c2)[nH]c2[nH]n(-c3ccccc3)c(=O)c2c1=O
inactive: [1] 24.6% | [2] -17.2% | [3] -1.75% | [4] -30.1% | [5] 14.8% | [6] 14.5%

COc1ccc(C(C)Nc2cc(OC)c(OC)c(OC)c2)cc1 (configuration not stated)
inactive: [1] -20.2% | [2] -14.1% | [3] -3.15% | [4] 5.5% | [5] -10.3% | [6] -15.1%

N#CC(C#N)=Cc1cccc(Oc2ccccc2)c1
inactive: [1] 57.1% | [2] -2.8% | [3] 9.6% | [4] 8.65% | [5] -8.65% | [6] -15.7%

CC1(C(Cl)(Cl)Cl)C=C/C(=N\O)C(Cl)=C1 (configuration not stated)
inactive: [1] -2.3% | [2] -10.7% | [3] -1.9% | [4] 4.95% | [5] -8.9% | [6] -7.75%

CCC(O)(c1ccccc1)C(OC)c1ccccc1 (configuration not stated)
inactive: [1] 15.3% | [2] 5.35% | [3] 14.5% | [4] 7.25% | [5] -0.35% | [6] 21.1%

c1ccc(CC/C(=N/N=C(\CCc2ccccc2)c2ccccc2)c2ccccc2)cc1
inactive: [1] 10.7% | [2] 8.05% | [3] -13.3% | [4] -8.75% | [5] -3% | [6] 7.6%

Cc1cn(C2CC(N(C)O)C(CO)O2)c(=O)[nH]c1=O (configuration not stated)
inactive: [1] -16.8% | [2] -27% | [3] -8.15% | [4] -34.7% | [5] -12.3% | [6] -58.9%

COc1ccccc1/C=C1\CCC(CCN(C)C)(C2=CCCC2)C1=O (configuration not stated)
inactive: [1] -3.05% | [2] -11.8% | [3] -27.5% | [4] 11.1% | [5] -17.7% | [6] 24.4%

O=C(CCl)N1C(=O)NC(c2ccc(Cl)cc2)(c2ccc(Cl)cc2)C1=O
inactive: [1] 6.9% | [2] 12% | [3] 8.9% | [4] -4.8% | [5] -29% | [6] -3.9%

CCN(CC)CCN(CCN(CC)CC)c1c(OC)cccc1OC
inactive: [1] 5.8% | [2] -13.2% | [3] 9.25% | [4] -14.4% | [5] 9.15% | [6] 15.8%

COc1cc(C=Nc2ccc(N3CCOCC3)cc2)ccc1O
inactive: [1] -1.1% | [2] -3.45% | [3] -8.45% | [4] -18.6% | [5] 12.6% | [6] -1.25%

CCOP(=O)(OCC)C(C(=O)OC)C(=O)C(=O)Nc1cccc([N+](=O)[O-])c1 (configuration not stated)
inactive: [1] 7.8% | [2] -5.85% | [3] 23.2% | [4] -58.6% | [5] 0.35% | [6] 1.45%

CCC(=O)OCC(OC(=O)CC)c1ccccc1 (configuration not stated)
inactive: [1] 3.75% | [2] -22.6% | [3] -16.1% | [4] 2.05% | [5] 3.75% | [6] 8.2%

Nc1ccn([C@@H](C=O)C[C@@H](C=O)CO)c(=O)n1
inactive: [1] -3.45% | [2] -0.85% | [3] 14.8% | [4] 19.3% | [5] 11.2% | [6] -45.6%

OCC(I)CO
inactive: [1] 15.8% | [2] 3.45% | [3] 16.9% | [4] 1.45% | [5] 1.7% | [6] 16.6%

C=CC1(C(=O)O)CCC(C(C)(C)C)CC1 (configuration not stated)
inactive: [1] 42.9% | [2] 42% | [3] 31.6% | [4] 36.1% | [5] 21.6% | [6] 13.3%

— PubChem BioAssay (NCI)
